“And” between values parts separate entries of the source, which are not always exact repeats. Identical values can stand only once. Hit rate of the full screen: of about 420,000 compounds, about 50,000 (12%) were called active. Inconclusive results (about 26%) are left out. Calls come from the whole dose curve; as a rule, active = well fitted inhibition curve with a large enough effect; inconclusive = small, poorly fitted or top-dose-only effect; inactive = flat fitted curve, though single readings scatter. Shown is part of a subset that was picked to be rich in actives. A call without a number means that no potency is given here.
assay: qHTS for Inhibitors of human tyrosyl-DNA phosphodiesterase 1 (TDP1): qHTS in cells in presence of CPT; conditions: chicken DT40 Tdp1-/-;hTDP1 cells + 20 nM CPT, ATP luminescence, 48 h; series mostly up to 46.2 µM; note: nearly all actives have a fitted effect of over 55% in size
Procedure, shortened: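 Cell growth measured by CellTiter-Glo luminescence after a minimum 48 h, 37 C compound exposure with 20 nM CPT in Tdp1-knockout DT40 cells stably expressing hTDP1, seeded 400/well; qHTS titration format.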
Potency is the fitted concentration of half-maximal effect.

Compound	Potency
Cc1cc(C)c(-c2csc(NC(=O)CCCc3nc4ccccc4c(=O)[nH]3)n2)c(C)c1	18.4 µM (active)
Cc1cc(Cl)c2oc(C(=O)N3CCC(O)(c4ccccc4)CC3)c(C)c2c1	inactive
CC1CN(S(=O)(=O)c2cccc(C(F)(F)F)c2)CN1C(=O)N1CCOCC1 (stereo not drawn)	inactive
CC(=O)NC(=S)Nc1ccc(NC(=S)NC(=O)c2ccc([N+](=O)[O-])cc2)cc1	inactive
COc1ccc(S(=O)(=O)NCC(c2ccc(C)cc2)N2CCN(C)CC2)cc1OC (stereo not drawn)	inactive
COc1cncc(-c2cnc3sc(NCCc4ccccn4)nn23)c1	13 µM (active)
COc1cccc(N(CC(=O)N2CCc3ccccc3C2)S(C)(=O)=O)c1	inactive
CC(C)(C)c1cc(P(=O)(c2ccccc2)c2ccccc2)ccc1O	inactive
COC(=O)C1=C(C)N=C2SC(C)C(=O)N2C1/C=C/c1ccccc1 (stereo not drawn)	inactive
Cc1cccc(C)c1NC(=O)N1CC=C(n2c(=O)[nH]c3ccccc32)CC1	14.6 µM (active)
Cn1cnc2c1c(=O)n(Cc1ccccc1C#N)c(=O)n2C	inactive
COc1ccccc1S(=O)(=O)c1c(C)cc(C)[nH]c1=O	inactive
Cc1ccnc(NC(=O)C2CCN(S(=O)(=O)c3c(C)c(C)cc(C)c3C)CC2)c1	inactive
Cc1ccnc(SCC(=O)Nc2cccc(S(=O)(=O)N3CCOCC3)c2)n1	inactive
COc1ccc(NC(=O)COC(=O)c2n[nH]c3ccccc23)c(OC)c1	inactive
CCCNC(=O)C1CCN(c2nc3ccc(C)cc3[nH]2)CC1	inactive
CSCC(NS(=O)(=O)c1ccc(C)cc1)C(=O)O (stereo not drawn)	inactive
O=[N+]([O-])c1ccc(C=NN=Cc2ccc([N+](=O)[O-])cc2)cc1	inactive
O=C(NNC(=O)C(O)c1ccccc1)NC1CCCCC1 (stereo not drawn)	inactive
CCCNc1ncnc2sc(C)c(C)c12	16.4 µM (active)
CCN(CC)c1ccc(C(=O)Nn2c(C)nc3ccccc3c2=O)cc1	inactive
Cc1ccc(NC(=O)COc2ccc(/C=C3/NC(=O)NC3=O)cc2)cc1	inactive
CCOc1ccc(S(=O)(=O)Nc2ccc(S(=O)(=O)Nc3cc(OC)ccc3OC)cc2)cc1	inactive
COc1cccc(N2CC(C(=O)Nc3c(C)cccc3C)CC2=O)c1 (stereo not drawn)	inactive
CCC(=O)N(Cc1ccccc1)c1ccccn1	inactive
COc1ccc(S(=O)(=O)NCCCCOc2ccc(Cl)cc2)cc1	10.3 µM (active)

Compound	Potency
COc1ccc(CNS(=O)(=O)c2ccc(NC(=O)N3CCCCC3)cc2)cc1	18.4 µM (active)
CC(C)Oc1ccc(C(=O)NC(C)(C)CO)cc1	inactive
COc1ccc(C(=O)Cc2cnn(-c3ccccc3)c2)c(O)c1	inactive
CC(C)N(C(=O)Cn1c(SCC(=O)N2CCN(c3ccccc3)CC2)nc2ccccc21)C(C)C	inactive
Cc1ccc(N2C(=O)CC(N3CCSCC3)C2=O)c(C)c1 (stereo not drawn)	inactive
CCOC(=O)N1CCN(C(=O)c2ccc3c(=O)n(CCc4ccc(OC)c(OC)c4)c(=O)[nH]c3c2)CC1	20.6 µM (active)
Cc1nc2c(c(C)nn2-c2ccccc2)c(C)c1CCC(=O)NCCc1ccc(Cl)cc1	inactive
COc1ccccc1/C=C/C(=O)NC1CC2CCC1C2 (stereo not drawn)	inactive
O=C(Nc1ccc(Cl)cc1)c1cnn2c1NC(=C1CC1)C=C2C(F)F	inactive
S=C1SCN(CCN2CCOCC2)CN1Cc1ccccc1	5.01 µM (active)
COc1ccc(NC2CCCN(C(=O)c3ccccc3-c3ncc[nH]3)C2)cc1 (stereo not drawn)	inactive
CC1CCCCC1NC(=O)COC(=O)Cc1ccc(Br)cc1 (stereo not drawn)	inactive
Cc1nc(C(F)(F)F)ccc1C(=O)N1CCC1(C)C(=O)NS(=O)(=O)c1ccc(F)cc1F (stereo not drawn)	inactive
COc1ccc(S(=O)(=O)NCCc2cc3ccc(C)c(C)c3[nH]c2=O)cc1	14.6 µM (active) and 18.4 µM (active)
Cc1cc(=O)n2nc(N3CCCC(C(=O)NCc4cccc(Cl)c4)C3)sc2n1 (stereo not drawn)	inactive
COc1ccc(C)cc1Nc1nc(C)nc2c1oc1ccccc12	inactive
CCC(=O)NCc1cc(-c2nn(C)c(=O)c3ccccc23)ccc1OC	inactive
COc1ccc(S(=O)(=O)NNC(=O)Nc2ccc(C)cc2)c(OC)c1	inactive
COc1ccc(NC(=O)C(Br)C(C)C)cc1 (stereo not drawn)	inactive
O=c1ccc2cc(S(=O)(=O)NCCCc3ccccc3)ccc2[nH]1	inactive
CCOC(=O)c1cccc(NC(=O)CCOc2ccccc2)c1	inactive
O=C(CCCCCN1C(=O)c2cccc3cccc(c23)C1=O)NCc1ccco1	inactive
FC(F)(F)c1ccccc1-c1cc(NCc2ccccc2)ncn1	7.31 µM (active)
CC(=O)n1c(C=Nc2ccccc2)c(O)c2ccccc21	inactive
CCOC(=O)N1CCC(NC(=O)c2cnn(-c3cccc(C)c3)c2C2CCN(C(=O)OC(C)(C)C)CC2)CC1	23.1 µM (active)
O=C(c1cc(-c2ccc(F)cc2)on1)N1CCN(c2ccc(F)cc2)CC1	inactive

Compound	Potency
CCc1nnc(NC(=O)C2CCCN2S(=O)(=O)c2ccccc2)s1 (stereo not drawn)	inactive
CCN1CCN(C(=O)CN(C)S(=O)(=O)c2ccc3ccccc3c2)CC1	inactive
CCCNC(=S)NC1CC2CCCC(C1)N2CC(C)C (stereo not drawn)	inactive
O=C1c2ccccc2C(=O)C1c1ccccc1F	inactive
CSc1ccccc1NC(=O)COC(=O)CCCOc1ccc(C)cc1	inactive
O=C1c2ccccc2S(=O)(=O)N1Cc1c(F)cccc1Cl	inactive
COCCN(C(=O)CCC(=O)Nc1nccs1)C(C(=O)NCCC(C)C)c1ccc(F)cc1 (stereo not drawn)	inactive
CN1CCC(=NNC(=O)c2ccc(N(Cc3ccc(Cl)cc3)S(C)(=O)=O)cc2)CC1	inactive
COc1ccc(-n2c(C)nc3c(cnn3-c3ccc(F)cc3)c2=O)cc1	23.1 µM (active)
O=C(NC(CC(=O)N1CCN(c2ccccc2)CC1)c1ccccc1)c1ccccc1Cl (stereo not drawn)	inactive
COc1cccc(NC(=O)CSc2cc(=O)n(C)c3ccc(Cl)cc23)c1	23.1 µM (active)
Cc1ccc(CN(CC(=O)NC2CCCCC2)C(=O)c2csnn2)cc1	inactive
COc1ccc(C(=O)NN(C)c2nc(-c3ccccc3)cc(C)c2S(C)(=O)=O)cc1	16.4 µM (active)
CC(=O)c1c(C)n(-c2ccc(C)cc2)c2ccc(O)cc12	inactive
Cn1c(-c2ccco2)nc2cc3ccccc3cc21	11.6 µM (active)
O=C(Nc1ccc(C(=O)OCc2cc(=O)n3nc(C4CC4)sc3n2)cc1)c1ccc(F)cc1	inactive
COc1ccc(/C=C2\N=C3CCCN3C2=O)cc1	inactive
CSc1ccc(/C=N/NC(=O)c2cccc(Cl)c2)cc1	inactive
CC(NCC(=O)Nc1ccccc1C(=O)NC1CC1)c1ccccc1Cl (stereo not drawn)	inactive
CCOC(=O)N1CCN(C(=O)C2CCCN(c3ncnc4c3sc3cccc(F)c34)C2)CC1 (stereo not drawn)	inactive
CCCCN(CC)C(=S)Nc1ccc2nc3n(c(=O)c2c1)CCCCC3	inactive
COc1ccc2c(c1)OC(O)(C(F)(F)C(F)F)CC2=O (stereo not drawn)	11.6 µM (active)
O=C1CC[C@H](O)CCN1[C@H](CSc1ccc(Br)cc1)Cc1ccccc1	11.2 µM (active) and 14.6 µM (active)
O=C(c1cc2ccccc2o1)N1CCN(c2cccc(C(F)(F)F)c2)CC1	inactive
C=CCOc1ccc(/C=C/C(=O)OCC(=O)NCC2CCCO2)cc1 (stereo not drawn)	inactive
CC(Sc1nncn1C)C(=O)NCCC1=CCCCC1 (stereo not drawn)	inactive

Compound	Potency
CC(C)NC(=O)c1nn(-c2ccccc2F)nc1CO	inactive
CCOc1ccc(-c2n[nH]c(C)c2-c2ccccn2)c(O)c1	inactive
COc1ccc(S(=O)(=O)NC(C)c2ccccc2)cc1C(=O)N1CCCCC1 (stereo not drawn)	inactive
COc1cc(Cl)c(C)cc1NC(=O)CSc1nnc(CN2CCCC2)o1	inactive
CC1CCCN(S(=O)(=O)c2ccc3[nH]c(=O)cc(C(=O)NCCc4ccc(Cl)cc4)c3c2)C1 (stereo not drawn)	inactive
Cc1ccc(C(=O)NNC(=O)c2ccncc2)cc1S(=O)(=O)N1CCCCC1	inactive
O=C(c1ccco1)N1CCN(CCOc2ccccc2)CC1	inactive
CC(Sc1nnc(COc2ccccc2)n1-c1ccccc1)C(=O)O (stereo not drawn)	inactive
COc1ccc(CN2CN(C3CCCC3)CSC2=S)cc1	5.17 µM (active)
Cc1ccc(N(NC(=O)C(C)(C)O)C(=O)c2ccccc2)cc1C	inactive
C1CC1Cc1noc(CN2CCN(CC3CC3)CC2)n1	inactive
Cc1ccccc1OCC(=O)Nc1ccc(S(=O)(=O)N2CCOCC2)cc1	inactive
C=CCn1c(SCC(=O)Nc2ccc(NC(C)=O)cc2)nc2sc(C)c(C)c2c1=O	inactive
CC1(C(=O)NS(=O)(=O)c2cccc(F)c2)CCN1C(=O)c1cccc2ccccc12 (stereo not drawn)	inactive
O=C(NN=Cc1ccc(N2CCOCC2)cc1)c1cc2ccccc2cc1O	inactive
NC(=O)C1CCN(C(=O)CC2C(=O)NCCN2Cc2cccc(Oc3ccccc3)c2)CC1 (stereo not drawn)	inactive
COc1ccc(Cl)cc1NC(=O)C1CC(=O)N(c2ccc(F)cc2)C1 (stereo not drawn)	inactive
Cc1nn(Cc2ccc(F)cc2)c(C)c1NC(=O)c1cc(CC(C)C)on1	20.6 µM (active)
CCOc1ccc(OCc2cccc(C(=O)N(CC)CC)c2)cc1	20.6 µM (active)
COc1ccc(C2C3=C(CCCC3=O)N(CC(=O)O)C3=C2C(=O)CCC3)cc1	inactive
CCC(=O)Nc1ccc(C)cc1-c1nc2ccccc2n(Cc2ccccc2)c1=O	inactive
Cc1nc(-c2ccc([N+](=O)[O-])cc2)c(-c2ccccc2)o1	inactive
O=C(Nc1ccn(Cc2ccccc2)n1)c1n[nH]c([N+](=O)[O-])c1Cl	inactive
CCCN1C2CCCC1CC(NC(=O)c1cccc(OC)c1)C2 (stereo not drawn)	inactive
CCOc1ccc(/C=C/C(=O)N(CC)CC(=O)NCc2cccs2)cc1OC	inactive
